TDP1 cell noCPT – qHTS for Inhibitors of human tyrosyl-DNA phosphodiesterase 1 (TDP1): qHTS in cells in absence of CPT | actives 15% (n = 420,000) | Potency, µM (highest dose often 46.2 µM), hits mostly inhibitors | DT40 Tdp1-/- hTDP1 cells, no CPT, ATP luminescence, 48 h; also: nearly all actives have a fitted effect of over 55% in size
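Growth of hTDP1-complemented DT40 Tdp1-knockout cells is measured by ATP luminescence after at least 48 hr compound exposure at 37 °C, with DMSO substituting for the 20 nM CPT used in the parallel screen.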
Six1-Eya2 blk – inhibitors of human Six1/Eya2 interaction. Q15475+O00167. actives 0.56% (n = 360,000). activity change, % (test concentration not listed). AlphaScreen GST-Six1/His-Eya2 binding, biochemical; hits give low values; in the data active = activity change below about -65%; inconclusive = mostly about -30% to -63%
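AlphaScreen luminescence read after one hour at 37 °C in darkness. Pin-transferred compounds met GST-Six1 and His-Eya2 protein (5X stock 250 nM/500 nM) plus glutathione donor and Ni-chelate acceptor beads (5X, 50 ug/mL).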
CtBP-E1A inh – inhibitors of CtBP/E1A interaction | AlphaScreen GST-E1A/His-CtBP binding, 1536-well; hits give low values | activity change, % (test concentration not listed) | actives 0.49% (n = 340,000); in the data active = activity change below about -65%; inconclusive = mostly about -30% to -63%
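GST-E1A and His-tagged CtBP (125 nM each as 5X stock) were preincubated with pin-transferred compound for 2 h at 37 °C in the dark, then glutathione donor and nickel acceptor beads were added for 1 h before AlphaScreen reading.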
IL-1B inflam inh – inhibitors of inflammasome signaling (IL-1 beta secretion) | THP-1 LPS/ATP IL-1B secretion, AlphaLISA, 16 h; hits give low values | activity change, % at 57.5 µM | actives 4.7% (n = 360,000) | AID 743279; in the data active = activity change below about -50%; inconclusive = mostly about -30% to -49%
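THP-1 cells pretreated 1 hr with compounds (up to 57.5 uM final), then stimulated with LPS (250 ng/mL final) plus ATP (1.25 mM final); secreted IL-1B measured by AlphaLISA after 16 hr, decreased signal indicating inhibition.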
DT40 TDP1 CPT – growth inhibition of DT40 Tdp1-/-;hTDP1 cells with camptothecin (screen for TDP1 inhibitors). actives 12% (n = 420,000). Potency, µM (titrated, usually from 46.2 µM), usual class: inhibitors. chicken DT40 Tdp1-/-;hTDP1 cells + 20 nM CPT, ATP luminescence, 48 h; also: nearly all actives have a fitted effect of over 55% in size
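Cell growth measured by CellTiter-Glo luminescence after a minimum 48 h, 37 C compound exposure with 20 nM CPT in Tdp1-knockout DT40 cells stably expressing hTDP1, seeded 400/well; qHTS titration format.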
TDP1 block – blocks human tyrosyl-DNA phosphodiesterase 1 | Q9NUW8 | recombinant TDP1, AlphaScreen DNA substrate cleavage | Potency, µM (series often up to 130 µM), usual class: inhibitors | actives 0.28% (n = 350,000) | AID 485290; also: nearly all actives have a fitted effect of over 40% in size
Target sequence (Q9NUW8 whole entry, looked up): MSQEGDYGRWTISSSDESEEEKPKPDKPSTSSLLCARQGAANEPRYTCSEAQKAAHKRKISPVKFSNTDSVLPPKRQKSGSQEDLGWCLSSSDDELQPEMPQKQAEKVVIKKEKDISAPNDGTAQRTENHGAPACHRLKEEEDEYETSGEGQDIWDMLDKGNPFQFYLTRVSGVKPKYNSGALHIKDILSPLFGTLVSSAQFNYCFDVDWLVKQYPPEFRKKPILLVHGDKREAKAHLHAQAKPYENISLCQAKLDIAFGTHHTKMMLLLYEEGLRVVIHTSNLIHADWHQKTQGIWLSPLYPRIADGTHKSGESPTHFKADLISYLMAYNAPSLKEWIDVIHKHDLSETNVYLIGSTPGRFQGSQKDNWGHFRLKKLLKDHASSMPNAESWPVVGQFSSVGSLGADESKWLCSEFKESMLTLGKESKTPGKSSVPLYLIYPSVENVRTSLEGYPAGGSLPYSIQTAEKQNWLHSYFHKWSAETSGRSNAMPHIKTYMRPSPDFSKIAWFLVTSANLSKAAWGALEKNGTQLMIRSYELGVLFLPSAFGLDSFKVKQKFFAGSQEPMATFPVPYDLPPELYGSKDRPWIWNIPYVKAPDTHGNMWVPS
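Recombinant human Tdp1 (E. coli-expressed, 1 nM final) preincubated with compounds 15 min at room temperature, then 5'-biotin/3'-phosphotyrosine-FITC DNA substrate (15 nM final) added for 5 min. AlphaScreen beads (10 ug/ml final) added 10 min; cleavage lowers signal.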
Numbers stand for hits; – = inactive; ? = inconclusive; · = no result given; [ ] = remark or other dose. Rows were chosen to be rich in hits. Some 18% of all compounds tested hit in one or more screens of this group. Unless noted, calls follow the shape of the dose curve; as a rule, active = well fitted curve in the direction sought with a large enough effect; inconclusive = small, poorly fitted or top-dose-only effect, or another doubt; inactive = no such curve, though single readings can be large; an effect the other way counts as inactive or inconclusive.

SMILES	TDP1 cell noCPT	Six1-Eya2 blk	CtBP-E1A inh	IL-1B inflam inh	DT40 TDP1 CPT	TDP1 block
CC1(C)Cc2c(c(-c3ccco3)nc3sc4c(NCCCO)ncnc4c23)CO1	8.2µM	–	·	–	10.3µM	–
Cc1ccc(C)c(CN2C(=O)C(=O)c3ccccc32)c1	0.92µM	·	·	·	1.2µM	–
COC(=O)C1=CN(c2ccc(OC)cc2)C(N)=C(C#N)C1c1ccc(OC)cc1 (stereo unspecified)	?	–	–	?	10µM	·
CC1(C)Cc2c(sc3c2c(=N)n(Cc2ccco2)c(=O)n3CC(=O)Nc2ccc(Cl)cc2)CO1	?	–	–	-80.2	?	–
CCOC(=O)N1CCN(C(=O)c2ccccc2N(Cc2ccccc2)S(=O)(=O)c2ccccc2)CC1	21µM	–	–	–	21µM	·
O=C(NC1CCCCC1)c1ccc([N+](=O)[O-])o1	?	–	–	·	?	–
COCCNC(=O)CCSc1nc(-c2ccc3c(c2)OCO3)cc(C(F)(F)F)n1	·	·	·	·	·	–
CCOC(=O)C1CCN(S(=O)(=O)c2cn(C)cn2)CC1	–	–	–	–	–	–
CCOc1cc(-c2nc(-c3ccccc3)c(-c3cc([N+](=O)[O-])ccc3C)[nH]2)ccc1O	23.1µM	–	–	–	?	–
CCOc1ccc(CCNC(=O)Cc2ccc(NC3=NC4CS(=O)(=O)CC4S3)cc2)cc1 (stereo unspecified)	–	–	–	–	–	·
COc1cc(C(O)c2nc(-c3cccc(NC(C)=O)c3)cs2)ccc1F (stereo unspecified)	16µM	–	–	–	?	·
CC(C)N=C(Nc1cccnc1)c1ccccc1	–	–	–	–	–	·
CCc1nc2c(OCC(=O)N(C)C)cccn2c1N(C=O)Cc1ccc(OC)cc1	–	–	–	–	–	·
COc1ccc(OC)c(N/C(=N\c2nc(C)cc(C)n2)NC(=O)c2ccco2)c1	·	·	·	·	·	–
CC(=O)/C(=N\Nc1ccc(Cl)cc1)Sc1nnc(-c2ccccc2)n1-c1ccccc1	?	–	–	–	?	–
Cc1cccc(N=c2c([N+](=O)[O-])nn(-c3ccc(Cl)cc3)n2O)c1	–	–	–	–	–	–
CCN1CCCC(CO)(Cc2ccccc2)C1 (stereo unspecified)	–	–	–	–	–	–
CC(Sc1nc2cc([N+](=O)[O-])ccc2n1-c1ccc(F)cc1)C(=O)NCc1ccc2c(c1)OCO2 (stereo unspecified)	15µM	–	–	–	16µM	–
N#Cc1ccccc1S(=O)(=O)N1CCN(C(=O)c2cc3c(s2)CCC3)CC1	–	–	–	–	–	5µM
Cn1c(O)c(/C=C2\C=NN=C2c2ccccc2)sc1=S	?	–	–	–	–	–
CCOc1ccc(-c2cc(C(=O)N3CCN(c4ccccn4)CC3)c3ccccc3n2)cc1	9.2µM	–	–	–	5.8µM	–
CCOc1ccc(N(CC)C(=O)CCc2nc(-c3ccccc3F)no2)cc1	?	·	·	·	?	–[12.3 µM]
CCC(NC(C)C)C(O)c1ccc(O)c(O)c1 (stereo unspecified)	?	–	–	–	?	–
CCOc1ccc(N(CCC#N)S(=O)(=O)c2ccc(OC)cc2)cc1	?	–	–	–	?	–
CCOc1ccc(NC(=O)C2CCCN(c3cnccn3)C2)cc1 (stereo unspecified)	–	–	–	–	–	–
SMILES	TDP1 cell noCPT	Six1-Eya2 blk	CtBP-E1A inh	IL-1B inflam inh	DT40 TDP1 CPT	TDP1 block
C=CCn1c(OCc2ccccc2)n[nH]c1=S	–	–	–	–	–	·
Cc1sc2ncnc(NCC(O)c3ccccc3)c2c1C (stereo unspecified)	4.6µM	–	–	–	7.3µM	·
Cc1cc(NC(=O)CSc2nc(-c3ccc(Cl)cc3)cs2)no1	–	–	–	–	–	–
OCCC1CN(Cc2cnc(-c3ccccc3)s2)CCN1C1CCCC1 (stereo unspecified)	–	–	–	-80.8	–	–
COc1ccc(Cn2ccn(Cc3cccc(Cl)c3)c(=O)c2=O)cc1	–	·	·	·	?	–
COc1ccccc1Cc1nc2ccccc2nc1SCC(=O)NCCc1ccccc1	–	·	·	·	–	–
CN(C)C(=O)/C=C\c1cn(-c2ccccc2)nc1-c1ccc2c(c1)OCCO2	?	–	–	?	?	–
CCN(CC)S(=O)(=O)c1ccc(Nc2ccc(-c3ccc4c(c3)OCCO4)nn2)cc1	?	–	–	–	5.17µM	–
CCOC(=O)c1[nH]c2ccccc2c1N=CN(C)C	–	–	–	–	–	·
CCOc1ccc(CCN2C(=S)N([C@@H](CC(C)C)CN3CCC[C@@H]3CN3C(=S)NC[C@@H]3CC(C)C)C[C@@H]2CC(C)C)cc1	?	–	–	–	?	·
Cc1ccc(-c2nc3c4ccccc4ccn3c2Cc2cccc(Cl)c2)cc1	?	–	–	–	?	·
Cc1cccc(Cn2c(=O)c3c(nc4n3CCCN4Cc3ccccc3)n(C)c2=O)c1	11µM	?	–	?	?	–
O=S(=O)(c1cc(Cl)cc(Cl)c1)N1CCN(c2nc(-c3cccs3)nc3ccccc23)CC1	?	·	·	·	–	·
Cc1ccc(C)c(N2CCN(CCCNC(=O)Cn3c(-c4cccs4)cc4ccccc43)CC2)c1	2.91µM	·	·	·	5.17µM	–
O=C(COc1cccc2c1CCN(Cc1ccc(Br)cc1)C2=O)NCc1ccco1	23µM	–	–	–	18µM	–
CCOc1ccccc1Nc1nnc(SCC(=O)N2CCCC2)s1	–	–	–	–	–	–
COc1cccc(-n2nc(C#N)c(Cl)cc2=O)c1	2.9µM	?	–	-101	2.3µM	–
Cc1cccc(OCc2n[nH]c(=S)o2)c1C	–	–	·	–	–	–
CC(=O)c1ccc(NC(=S)NC(=O)/C=C/c2ccc(F)cc2)cc1	?	–	–	–	–	·
COc1ccccc1N(C)S(=O)(=O)c1ccc(C(=O)N2CCCC(C(F)(F)F)C2)cc1 (stereo unspecified)	18µM	–	–	–	?	–
CC(C)(C)OC(=O)C[C@@H]1C/C=C\C[C@@H](CC(=O)N(CCO)Cc2ccccc2)C(=O)N[C@H](C(C)(C)C)COC1=O	?	–	–	–	21µM	–
CN(C)c1ccc(CN(Cc2ccco2)C(=O)c2ccco2)cc1	?	?	?	–	?	–
CCCCCn1c(CCCNC(=O)c2ccc(Cl)cc2)nc2ccccc21	16.4µM	·	·	·	?	–

High-throughput results: PubChem, National Center for Advancing Translational Sciences (NCATS)
